Our source for the inhibition (reported as % activation of signal) values is PubChem BioAssay AID588458 (Sanford-Burnham Center for Chemical Genomics, 2011).

SMILES strings stand for the structures. Out of some 360,000 compounds screened, about 3,000 (0.83%) were called active. The full list was thinned out, with actives kept by preference. A number with no mark means an inactive call. Rule as the data show it: active = inhibition above about 50%; inactive = the rest.

The target of the experiment is DNA (cytosine-5)-methyltransferase 1 (Homo sapiens) (UniProt P26358). Briefly: human DNMT1 methyltransferase inhibitors, primary screen, biochemical, molecular beacon, fluorescence, HinP1I cleavage, uHTS (AID 588458). The following applies: at 10 µM, active compounds read high.
Sequence of DNA (cytosine-5)-methyltransferase 1 (Homo sapiens) (P26358 504-1616 limits assumed): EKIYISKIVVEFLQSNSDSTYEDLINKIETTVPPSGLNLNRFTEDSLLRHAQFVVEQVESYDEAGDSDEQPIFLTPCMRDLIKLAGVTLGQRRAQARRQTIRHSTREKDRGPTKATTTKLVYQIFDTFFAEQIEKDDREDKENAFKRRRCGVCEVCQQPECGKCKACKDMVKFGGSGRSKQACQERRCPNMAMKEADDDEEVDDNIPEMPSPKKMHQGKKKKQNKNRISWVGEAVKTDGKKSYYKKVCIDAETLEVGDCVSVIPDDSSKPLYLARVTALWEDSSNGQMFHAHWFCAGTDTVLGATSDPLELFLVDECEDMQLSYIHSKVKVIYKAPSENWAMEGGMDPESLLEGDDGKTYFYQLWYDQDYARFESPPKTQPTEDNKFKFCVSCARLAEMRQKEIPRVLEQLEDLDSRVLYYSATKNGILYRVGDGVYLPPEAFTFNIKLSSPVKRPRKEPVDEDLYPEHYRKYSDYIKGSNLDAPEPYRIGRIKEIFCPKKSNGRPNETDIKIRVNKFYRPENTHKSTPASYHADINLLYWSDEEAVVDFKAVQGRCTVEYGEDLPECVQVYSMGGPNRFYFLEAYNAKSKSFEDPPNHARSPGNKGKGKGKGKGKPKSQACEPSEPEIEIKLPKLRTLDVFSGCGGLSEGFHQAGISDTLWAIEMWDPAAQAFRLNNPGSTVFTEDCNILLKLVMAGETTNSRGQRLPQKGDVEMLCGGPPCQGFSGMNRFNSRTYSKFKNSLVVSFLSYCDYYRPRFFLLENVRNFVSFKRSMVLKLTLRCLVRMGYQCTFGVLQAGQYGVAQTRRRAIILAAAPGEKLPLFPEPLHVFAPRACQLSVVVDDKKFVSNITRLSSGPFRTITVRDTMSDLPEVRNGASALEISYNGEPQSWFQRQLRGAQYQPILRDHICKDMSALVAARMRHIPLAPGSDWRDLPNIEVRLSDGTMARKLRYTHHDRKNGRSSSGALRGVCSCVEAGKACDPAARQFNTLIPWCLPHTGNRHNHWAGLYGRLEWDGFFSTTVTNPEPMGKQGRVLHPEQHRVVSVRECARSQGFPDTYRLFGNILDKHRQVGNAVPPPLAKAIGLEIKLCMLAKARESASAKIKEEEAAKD
Regarding `COC(=O)c1ccc(COc2ccc(/C=C/C(=O)c3ccc(OC)c(CSCC(=O)O)c3)cc2OC)cc1`, the inhibition (reported as % activation of signal) was 11.9%.
Next, `CC1(C(=O)NS(=O)(=O)c2ccccc2)CCN1C(=O)c1ccccc1` (configuration not stated): -2.49%; `Cc1cc(C)c(-c2csc(NC(=O)CCCc3nc4ccccc4c(=O)[nH]3)n2)c(C)c1`: -5%.
To `c1ccc(CSc2nnc(-c3ccco3)c(-c3ccco3)n2)cc1` belongs 113% (active).
Next, `Cc1ccc2nc(SC(C)C(=O)NCc3ccco3)[nH]c2c1` (configuration not stated): -2.41%; `COc1ccc(/C=C/C(=O)OCC(=O)N2CCN(S(=O)(=O)c3ccc(C)cc3C)CC2)cc1OC`: -0.56%; `COc1cccc(CN(C)CC(=O)Nc2sc3c(c2C#N)CCC3)c1`: -0.9%.
`COc1ccc(S(=O)(=O)N2CCCCC2c2cc(C(=O)NCc3ccc(F)cc3)no2)cc1` (configuration not stated): the inhibition (reported as % activation of signal) was 6.18%.
To `CC(=O)c1ccc(NC(=O)CCNS(=O)(=O)c2cc(Br)cnc2N)cc1` belongs 2.08%; to `COc1ccc(NS(=O)(=O)c2ccc(C)c(C(=O)N(C)Cc3ccc(OC)cc3OC)c2)cc1`, -0.59%.
For the compound `Cc1ccc(CNC(=O)CSc2nnc3c(n2)[nH]c2ccc(F)cc23)cc1`, the inhibition (reported as % activation of signal) is 57.3% (active).
To `COc1ccccc1-c1oc2ccccc2c1C#CCCCCO` belongs -0.24%.
Next, `O=C(NCCc1ccc(F)cc1)c1ccc(S(=O)(=O)N2CCCCC2)cc1`: -2.12%; `COc1ccc(C2=NOC(C(=O)NCc3ccco3)C2)cc1OC` (configuration not stated): 1.36%.
To `COc1ccc(NC(=O)CN(C)C(=O)c2cc(C3CC3)nn2-c2ccccc2)cc1` belongs 61.4% (active).
With `C=CCCC(=O)Nc1nc(C)c(-c2csc(Nc3ccc(Cl)cc3)n2)s1`, the inhibition (reported as % activation of signal) was -14.7%.
Next, `Cc1ccc2[nH]c(=O)c(CN3CCCCC3)c(-c3ccccc3)c2c1`: -7.9%; `Cc1nnc(SCC2=C(C(=O)O)N3C(=O)C(NC(=O)Cn4nc(C)c(Cl)c4C)C3SC2)s1` (configuration not stated): 2.36%; `COCCNC(=O)Nc1ccc2nc(-c3ccco3)c(-c3ccco3)nc2c1`: 110% (active).
In the case of `CC(Oc1ccc(Cl)cc1Cl)C(=O)/C=C/N(C)C` (configuration not stated), the inhibition (reported as % activation of signal) is 1.08%.
Next, `C=CCn1c(=S)[nH]c2scc(-c3ccco3)c2c1=O`: 94.1% (active); `CCCc1cc(=O)[nH]c(SCC(=O)Nc2sc3c(c2C#N)CCCC3)n1`: -0.63%.
For `CCc1ccccc1NC(=O)CN(C)C(=O)c1cc(C2CC2)nn1-c1ccccc1`, the inhibition (reported as % activation of signal) was -2.35%.
Next, `CC(=O)NC1C(Oc2ccc(C)cc2)OC2COC(c3ccco3)OC2C1O` (configuration not stated): 3.51%.
Take `O=S(=O)(Nc1ccc2[nH]ncc2c1)c1ccccc1Cl`: the inhibition (reported as % activation of signal) was -2.94%.
With `CC1C(=O)N(Cc2cn(CC3CCCCC3)nn2)CCS(=O)(=O)N1Cc1ccc(-c2cccc(N(C)C)c2)cc1` (configuration not stated), the inhibition (reported as % activation of signal) was -9.42%.
To `Cc1ccc(-c2nnc(-c3ccc(NC(=O)c4cccs4)cc3)o2)cc1` belongs 62.6% (active); to `CCCc1nc(-c2cc3cc(C)ccc3[nH]c2=O)no1`, -2.69%; to `Cc1ccc2cc(C)c(N3CCN(c4ccc(F)cc4)CC3)nc2c1`, 2.96%.
To `O=C(CO/N=C/c1ccccc1O)NNC(=O)c1ccccc1Cl` belongs -2.54%.
For the compound `CC(=O)c1ccc(NC(=O)c2ccc3c(Cl)c4c(nc3c2)CCCC4)cc1`, the inhibition (reported as % activation of signal) is 76.2% (active).
To `COc1cccc(/C=C2\SC(=N)N(c3ccc(F)cc3)C2=O)c1` belongs 29.4%; to `O=C(O)c1cc(S(=O)(=O)N2CCCCCC2)c(Cl)cc1Cl`, 0.43%; to `O=C(OCC(=O)N1CCCC1=O)c1cc(S(=O)(=O)N2CCOCC2)ccc1Cl`, 0.37%.
Next, `Clc1ccccc1CSc1nnc(-c2ccco2)c(-c2ccco2)n1`: 92.8% (active).
Next, `CCCN1Cc2cccc(C(=O)NCc3ccccc3)c2C1=O`: 0.1%; `CC(=O)c1ccc(Nc2nc(C(N)c3ccccc3Cl)cs2)cc1` (configuration not stated): -17.7%; `O=C(Nc1nccs1)C1CCN(S(=O)(=O)c2ccc(Cl)c(C(F)(F)F)c2)CC1`: -0.42%.
For the compound `Nc1cc2c(cc1Br)-c1ccc(F)cc1C2=O`, the inhibition (reported as % activation of signal) is 71.6% (active).
To `CC(C)n1ncc2c(C(=O)N3CCN(Cc4cccs4)CC3)cc(C3CC3)nc21` belongs 2.36%; to `Cc1ccccc1CC1(CO)CCCN(Cc2ccc3c(c2)OCCO3)C1` (configuration not stated), -0.5%.
Next, `CCC(=O)N1CCCC1(C)C(=O)Nc1ccc2c(c1)CCN2C(C)=O` (configuration not stated): -1.12%.
